Measured values from article PMC11062922 (Nature Chemical Biology, 2023).
Like-named read-outs stand apart in the source and are kept apart here.

Key:
Design in all cases: species or system human, MV4-11 + K-562 + COLO205 + SK-N-BE2 + OVCAR-8
[1] = tested on: CSNK1D; conditions: read-out: apparent Kd, compound concentrations: 100 nM and 1000 nM (sheet 'Samples'), n = 1
[2] = tested on: MAPK14; conditions: read-out: apparent Kd, compound concentrations: 100 nM and 1000 nM (sheet 'Samples'), n = 1
[3] = tested on: MAPKAPK2; conditions: read-out: apparent Kd; compound concentrations: 100 nM and 1000 nM (sheet 'Samples'), CATDS: 0.38711156152007697; n = 1
[4] = tested on: RPS6KA1; conditions: read-out: apparent Kd; compound concentrations: 100 nM and 1000 nM (sheet 'Samples'), CATDS: 0.20748336668369699; n = 1
[5] = tested on: DDR1; conditions: read-out: apparent Kd, n = 1
[6] = tested on: GARS; conditions: read-out: apparent Kd; compound concentrations: 100 nM and 1000 nM (sheet 'Samples'), CATDS: 0.27158737746623501; n = 1
[7] = tested on: NTRK1; conditions: read-out: apparent Kd; compound concentrations: 100 nM and 1000 nM (sheet 'Samples'), CATDS: 0.40728649446902998; n = 1
[8] = tested on: PBK; conditions: read-out: apparent Kd; compound concentrations: 100 nM and 1000 nM (sheet 'Samples'), CATDS: 0.53596365658376799; n = 1
[9] = tested on: DDR2; conditions: read-out: apparent Kd; compound concentrations:100 nM and 1000 nM (sheet 'Samples'); n = 1
[10] = tested on: PIK3CD; conditions: read-out: apparent Kd; compound concentrations:100 nM and 1000 nM (sheet 'Samples'); n = 1
[11] = tested on: DYNC1LI1; conditions: read-out: apparent Kd; compound concentrations:100 nM and 1000 nM (sheet 'Samples'); n = 1
[12] = tested on: FLT3; conditions: read-out: apparent Kd; compound concentrations:100 nM and 1000 nM (sheet 'Samples'); n = 1
[13] = tested on: RET; conditions: read-out: apparent Kd, n = 1
[14] = tested on: FLT4; conditions: read-out: apparent Kd; compound concentrations: 100 nM and 1000 nM (sheet 'Samples'), CATDS: 0.39951332259871902; n = 1
[15] = tested on: MAP3K1; conditions: read-out: apparent Kd; compound concentrations: 100 nM and 1000 nM (sheet 'Samples'), CATDS: 0.16547922944675; n = 1
[16] = tested on: CSNK1G1; conditions: read-out: apparent Kd; compound concentrations: 100 nM and 1000 nM (sheet 'Samples'), CATDS: 0.44433796545528997; n = 1
[17] = tested on: PKM; conditions: read-out: apparent Kd; compound concentrations: 100 nM and 1000 nM (sheet 'Samples'), CATDS: 0.57160468415719301; n = 1
[18] = tested on: HCK; conditions: read-out: apparent Kd; compound concentrations: 100 nM and 1000 nM (sheet 'Samples'), CATDS: 9.2745081986231104E-2; n = 1
[19] = tested on: IRAK3; conditions: read-out: apparent Kd; compound concentrations: 100 nM and 1000 nM (sheet 'Samples'), CATDS: 7.7549132648748395E-2; n = 1
[20] = tested on: LYN; conditions: read-out: apparent Kd; compound concentrations: 100 nM and 1000 nM (sheet 'Samples'), CATDS: 7.2911258996188402E-2; n = 1
[21] = tested on: MAPK11; conditions: read-out: apparent Kd; compound concentrations: 100 nM and 1000 nM (sheet 'Samples'), CATDS: 7.9880632684471306E-2; n = 1
[22] = tested on: PIP4K2C; conditions: read-out: apparent Kd; compound concentrations: 100 nM and 1000 nM (sheet 'Samples'), CATDS: 6.71745626151799E-2; n = 1
[23] = tested on: RIPK3; conditions: read-out: apparent Kd; compound concentrations: 100 nM and 1000 nM (sheet 'Samples'), CATDS: 7.1422785641186204E-2; n = 1
[24] = tested on: TNK1; conditions: read-out: apparent Kd; compound concentrations: 100 nM and 1000 nM (sheet 'Samples'), CATDS: 0.18276083287815401; n = 1
[25] = tested on: TP53RK; conditions: read-out: apparent Kd; compound concentrations: 100 nM and 1000 nM (sheet 'Samples'), CATDS: 6.3683372655405995E-2; n = 1
[26] = tested on: YES1; conditions: read-out: apparent Kd; compound concentrations: 100 nM and 1000 nM (sheet 'Samples'), CATDS: 0.118526844217484; n = 1
[27] = compound concentrations:100 nM and 1000 nM (sheet 'Samples')

**Q.** Which results are given for Nc1nc(-c2ccccc2F)c(-c2ccnc3ccccc23)s1 [GW560459X]?
**A.** potency estimated from few doses ([1]; CATDS: 0.216607074037657): 1180 nM; potency estimated from few doses ([2]; CATDS: 0.25122803409734401): 843 nM; potency estimated from few doses [3]: 389 nM; potency estimated from few doses [4]: 1320 nM

**Q.** How did the potency estimated from few doses ([5]; compound concentrations: 100 nM and 1000 nM (sheet 'Samples'), CATDS: 0.34932428035118401) turn out when FC(F)(F)c1ccc(-c2nn3ncccc3c2-c2ccnc(Nc3ccccc3)n2)cc1 [GW828206X] was run?
**A.** 1130 nM

**Q.** And the potency estimated from few doses [6]?
**A.** 2010 nM

**Q.** What about the potency estimated from few doses [7] of the same compound?
**A.** 854 nM

**Q.** How did the potency estimated from few doses ([1]; CATDS: 0.46855924192133103) turn out when Cn1c(-c2ccncc2)c(-c2ccc(F)cc2)c2ncccc21 [RO1155240-000] was run?
**A.** 2250 nM

**Q.** And the potency estimated from few doses [8]?
**A.** 1720 nM

**Q.** For COC(=O)Nc1nc2cc(Oc3ccc(NC(=O)Nc4cc(F)ccc4F)cc3)ccc2[nH]1.Cl [GW701424A], which potency estimated from few doses [5, 27] is on record?
**A.** 242 nM

**Q.** And the potency estimated from few doses [9]?
**A.** 1120 nM

**Q.** And the potency estimated from few doses [10]?
**A.** 11.2 nM

**Q.** How did the potency estimated from few doses [5, 27] turn out when COC(=O)Nc1nc2cc(Oc3ccc(NC(=O)Nc4cc(C(F)(F)F)ccc4F)cn3)ccc2[nH]1.COC(=O)Nc1nc2cc(Oc3ccc(NC(=O)Nc4cc(C(F)(F)F)ccc4F)cn3)ccc2[nH]1.Cl.Cl [GW681170A] was run?
**A.** 278 nM

**Q.** What about the potency estimated from few doses [9] of the same compound?
**A.** 1460 nM

**Q.** And the potency estimated from few doses [11]?
**A.** 1830 nM

**Q.** And the potency estimated from few doses [12]?
**A.** 1240 nM

**Q.** And the potency estimated from few doses [13, 27]?
**A.** 461 nM

**Q.** How did the potency estimated from few doses [5, 27] turn out when Cc1cn(-c2cc(NC(=O)c3ccc4c(c3)CN(c3cncnc3)C[C@@H]4C)cc(C(F)(F)F)c2)cn1 [D2202-1] was run?
**A.** 494 nM

**Q.** And the potency estimated from few doses [9]?
**A.** 915 nM

**Q.** For CN(c1ccc2c(c1)nc(NCc1ccc(F)cc1)n2C)c1ccnc(Nc2ccc(CS(C)(=O)=O)cc2)n1.Cl [GW813244A], which potency estimated from few doses ([5]; compound concentrations: 100 nM and 1000 nM (sheet 'Samples'), CATDS: 0.20099617628952601) is on record?
**A.** 841 nM

**Q.** And the potency estimated from few doses [14]?
**A.** 166 nM

**Q.** And the potency estimated from few doses [15]?
**A.** 1840 nM

**Q.** And the potency estimated from few doses ([13]; compound concentrations: 100 nM and 1000 nM (sheet 'Samples'), CATDS: 0.40344037001579403)?
**A.** 163 nM

**Q.** Which results are given for COc1cccc(NC(=O)Nc2ccc(C)c(-c3ccc(C(=O)Nc4ccncc4)cc3)c2)c1 [GSK1398474A]?
**A.** potency estimated from few doses [16]: 1890 nM; potency estimated from few doses [17]: 1140 nM

**Q.** Which potency estimated from few doses ([5]; compound concentrations: 100 nM and 1000 nM (sheet 'Samples'), CATDS: 6.8880271318571995E-2) does the source give for COc1cc(Nc2nccc(-c3c(-c4cccc(NC(=O)c5c(F)cccc5F)c4)nn4ncccc34)n2)cc(OC)c1OC [GSK327238A] here?
**A.** 1830 nM

**Q.** And the potency estimated from few doses [18]?
**A.** 926 nM

**Q.** What about the potency estimated from few doses [19] of the same compound?
**A.** 1360 nM

**Q.** What about the potency estimated from few doses [20] of the same compound?
**A.** 1580 nM

**Q.** And the potency estimated from few doses [21]?
**A.** 1270 nM

**Q.** And the potency estimated from few doses ([2]; CATDS: 7.1692025023195896E-2)?
**A.** 1650 nM

**Q.** What about the potency estimated from few doses [22] of the same compound?
**A.** 1960 nM

**Q.** What about the potency estimated from few doses ([13]; compound concentrations: 100 nM and 1000 nM (sheet 'Samples'), CATDS: 0.140384770008642) of the same compound?
**A.** 450 nM

**Q.** What about the potency estimated from few doses [23] of the same compound?
**A.** 1660 nM

**Q.** And the potency estimated from few doses [24]?
**A.** 305 nM

**Q.** What about the potency estimated from few doses [25] of the same compound?
**A.** 2300 nM

**Q.** What about the potency estimated from few doses [26] of the same compound?
**A.** 592 nM
